Source: ChEMBL document CHEMBL3988442, “University of Dundee, Small-Polar-MMV Screening Library” (2021)
Screen size: about 48,000 compounds; about 13,000 (27%) showed an effect of 50% or more. The list shows a part of the results.

Test system: Wolbachia pipientis
Experiment: Anti-Wolbachia Cell-Based Screen
Type: functional
Parameters: scale not given: in the data most compounds retested in dose-response had high values
Settings: 5 µM

| Structure (SMILES) | Percent Effect |
| --- | --- |
| CN(C)CC(=O)N1CCOCC(Cc2ccccn2)C1 (stereo not drawn) | 100.7% |
| Cc1noc(C(C)Nc2ccc3oc(C)nc3c2)n1 (stereo not drawn) | 8.533% |
| COCc1cc(CN(C)C(=O)CCC(=O)Nc2cc(C)ccc2F)n[nH]1 | -13.49% |
| CCn1c(CN(C)C)nnc1C1CCN(Cc2ccccc2)CC1 | 3.823% |
| Cn1cc(CN2C[C@@H]3CN(C(=O)c4cccn4C)CCO[C@@H]3C2)cn1 | 94.4% |
| COC(=O)c1cccc(C(=O)N2CCN(c3cc(C)ccc3C)CC2)n1 | 123.5% |
| N#Cc1cccc(S(=O)(=O)NC(=O)COc2ccc3c(c2)CCC3)c1 | -8.201% |
| NC(=O)CN(C(=O)Cc1cccc(C(F)(F)F)c1)C1CCCC1 | 0.7845% |
| COc1cccc(S(=O)(=O)NC(=O)CC2CCCC2)c1 | 9.946% |
| CC(CNC(=O)c1nnn(-c2ccccc2)c1C(F)(F)F)N(C)C (stereo not drawn) | 5.891% |
| OCC1CCCN(Cc2c(C3CCCC3)[nH]c3ncccc23)C1 (stereo not drawn) | 82.97% |
| CSCCC(Nc1nc(C)cc(C)n1)C(=O)NC(C)(C)CO (stereo not drawn) | 99.02% |
| COCCC(=O)NCCn1nc(C2CCNC2)c2cccnc21.Cl (stereo not drawn) | 104.9% |
| CSC(C)(C)CNC(=O)NC1CCN(C)CC1 | -3.442% |
| CCc1ccc(S(=O)(=O)Nc2cc(OC)c(OC)cc2C(=O)O)s1 | -0.559% |
| Cc1nc2c(c(=O)[nH]1)CCN(C(=O)c1cccc3nccnc13)C2 | 104.9% |
| COc1ccc(CN2CCC3(CCCNC3)C2)cc1Cn1cccn1 (stereo not drawn) | -22.52% |
| COc1ncnc2c1CCN(C(=O)NCc1cccc(F)c1)CC2 | -12.16% |
| CC[C@@]1(O)CCN(C(=O)c2ccsc2)C[C@H]1O | -12.48% |
| CCN(CC1CCOC1)C(=O)c1ccccc1N1CCOCC1 (stereo not drawn) | 5.823% |
| c1ccc(-n2nnnc2CN2CCCC(Cn3cncn3)C2)cc1 (stereo not drawn) | 0.4093% |
| CNc1ccnc(N(C)Cc2cc(-c3cccs3)n[nH]2)n1 | 8.932% |
| O=C(C[C@H]1[C@H]2CN(c3ncccn3)C[C@@H]12)Nc1cccnc1.O=C(O)C(F)(F)F.O=C(O)C(F)(F)F | -0.113% |
| Cc1ccc(-c2nc(CN3CCn4c(nnc4C4CC4)C3)no2)cc1 | -10.52% |
| CCOCCOc1ccccc1C(=O)N1C[C@H](C2CC2)[C@@H](N)C1 | -0.9919% |

| Structure (SMILES) | Percent Effect |
| --- | --- |
| Cc1nc(CN2CCN(C)C(=O)C23CCN(CC2CCCC2)CC3)cs1 | 121.4% |
| CC(=O)N1CCC(NC(=O)c2cc(Cl)ccc2O)CC1 | 5.076% |
| CS(=O)(=O)NC[C@@H]1OC[C@H]2CN(C(=O)c3ccccn3)CC[C@H]21.O=C(O)C(F)(F)F | -10.63% |
| Cc1ccc(F)cc1-n1c(COC(C)C)n[nH]c1=O | 6.19% |
| O=C(c1ccc2c(c1)CCCC2)N1CCCC(n2cncn2)C1 (stereo not drawn) | 100.2% |
| COCCN(C)Cc1ccc(OC)c(OC(F)F)c1 | -5.242% |
| COc1c(C2CCCN2Cc2nc(-c3ccco3)no2)c(C)nn1C (stereo not drawn) | 131.1% |
| CCCN1CCC(Nc2nc(C)ns2)CC1 | -28.04% |
| O=C(COc1cccc(F)c1)N1CCCCC1c1ccn2ccnc2n1 (stereo not drawn) | 137.7% |
| CC(Oc1ccc(F)c(F)c1)C(=O)N(CC(N)=O)C1CCCC1 (stereo not drawn) | 5.493% |
| Cc1ccc(CN2CC[C@H]3C(=O)N(Cc4cccnc4)CCO[C@H]3C2)o1.O=C(O)C(F)(F)F.O=C(O)C(F)(F)F | -24.56% |
| Cn1cc(N2C(=O)CC[C@@H]3[C@H]2CCN3CCc2ccccc2)cn1.O=C(O)C(F)(F)F.O=C(O)C(F)(F)F | 83.57% |
| Cn1cc(CN2CCn3cc(CNC(=O)C4CCC4)nc3C2)cn1.O=C(O)C(F)(F)F | 18.03% |
| Cc1ccccc1CN1CCC(CNC(=O)Cn2cncn2)CC1 | 9.92% |
| CN1CC(C(=O)NCCOc2ccc3c(c2)OCO3)CC1=O (stereo not drawn) | 106.4% |
| CN(C)Cc1cn2c(n1)CN(C(=O)Cc1ccsc1)CC2.O=C(O)C(F)(F)F | 96.46% |
| O=C(Nc1cnc(Oc2ccccc2)nc1)C1CC1 | 12.01% |
| CC(C)N1CC2(CCCN(Cc3noc(C4CCCC4)n3)C2)CCC1=O (stereo not drawn) | 0.7717% |
| CC(NC1(CNC(=O)Cn2cccn2)CCOCC1)c1ccccc1 (stereo not drawn) | -4.179% |
| CCOCc1nc(N2CCCC2)sc1C(=O)NCCC(=O)OCC | 118% |
| COCCCN1CCCC(c2nccn2CC2CCC2)C1 (stereo not drawn) | 85.63% |
| CN(Cc1nc2c(cnn2C)c(=O)[nH]1)Cc1ccccc1Cl | -1.712% |
| COc1cccc(COCC(O)CN(C)c2ccc(C)cc2C)c1 (stereo not drawn) | 0.5373% |
| CCCc1nnc(N2CCN(c3cccc(OC)c3)C(=O)C2)o1 | 11.57% |
| CCOc1cc(C(=O)N2CCCC(c3noc(CC)n3)C2)ccn1 (stereo not drawn) | 112.4% |

| Structure (SMILES) | Percent Effect |
| --- | --- |
| CCn1ncc2c1CN(C(=O)Cc1ccccn1)CC2COC.O=C(O)C(F)(F)F.O=C(O)C(F)(F)F (stereo not drawn) | -10.79% |
| CCc1ccc(NC(=O)c2cnc(N3CCN(C)CC3)nc2C)cc1 | 0.5656% |
| COc1ccc(CC(=O)N2CCCCC2Cn2cccn2)cc1 (stereo not drawn) | 136.1% |
| Cc1ccc(C(=O)Nc2ccc(S(=O)(=O)/N=C3\CCCN3C)cc2)s1 | 80.8% |
| Cc1nc(C2CCCN(C(=O)c3ccc(N4CCCC4)nc3)C2)no1 (stereo not drawn) | -0.5946% |
| COc1ccc(CCNC(=O)NCC(O)c2cccc(F)c2)cc1 (stereo not drawn) | 127.5% |
| CN1CCN(C(=O)[C@@H]2C[C@@H]3CCN(c4cccc(F)c4)C[C@H]3O2)CC1 | 96.73% |
| CN(Cc1n[nH]c(=O)n1Cc1cccs1)S(C)(=O)=O | 2.826% |
| COc1cccc(C(=O)N2CCCC(c3cc(C)[nH]n3)C2)c1OC (stereo not drawn) | 3.009% |
| COCCN1CCC(CN(CC2CCCO2)C(=O)COC)CC1 (stereo not drawn) | -4.712% |
| Cc1nc(CNCC2CCCN2c2cccnn2)no1 (stereo not drawn) | 8.82% |
| Cc1cc(C)c(CNC(=O)NCCCNc2ccccn2)c(=O)[nH]1 | 5.95% |
| CN1CCN([C@@H]2CN(C(=O)c3cc4cccc(F)c4[nH]3)C[C@H]2O)CC1 | 104.7% |
| CNS(=O)(=O)c1ccc(CNC(=O)c2cc(C)no2)cc1 | 3.551% |
| CC(O)CN1CCN(C(=O)c2cnc(OC(C)C)c(Cl)c2)CC1 (stereo not drawn) | -53.57% |
| CCc1cnc(CCNC(=O)N2CCCC(c3ncc[nH]3)C2)s1 (stereo not drawn) | -8.688% |
| COc1ccc(CC(=O)N2CCc3nnc(N(C)C)cc3C2)cc1F | -3.012% |
| CCS(=O)(=O)N1CCC2(CC1)CC[C@@]1(C(=O)NC)CN(C(C)=O)C[C@@H]21 | 0.6663% |
| CC(C)(O)CCc1cccc(C(=O)NCCC2CCOC2)c1 (stereo not drawn) | -27.94% |
| O=C(O)C(F)(F)F.O=C(O)C(F)(F)F.O=C(O)C(F)(F)F.c1cnn(C[C@@H]2C[C@@H]3CN(CC4CC4)CC[C@@H]3N2c2nccs2)c1 | 119.3% |
| CCC(NC(=O)C(C)(C)C)c1ccccc1C (stereo not drawn) | 109.5% |
| O=C(O)C(F)(F)F.O=C(O)C(F)(F)F.O=C(O)C(F)(F)F.c1coc(CN2CCOC3(COCCN(Cc4ccncc4)C3)C2)c1 (stereo not drawn) | -11.91% |
| Cc1ccoc1C(=O)N1CCOC2(CCCC2)C1 | -7.54% |
| O=C(CN1CCNC1=O)N1CCc2nnc(-c3ccccc3)n2CC1 | -8.724% |
| CC(=O)N1CCC2(CC1)CC(NC(=O)N(C)C)c1cc(C)ccc12 (stereo not drawn) | 112.2% |

| Structure (SMILES) | Percent Effect |
| --- | --- |
| N#Cc1ccccc1N1CCCN(CC(=O)Nc2ccc(Cl)cn2)CC1 | -6.971% |
| CCC(CO)N(Cc1cccc(-n2cccn2)c1)Cc1ccccn1 (stereo not drawn) | -1.98% |
| c1cnn(Cc2ccc(CN3CCC4(CCNCC4)C3)cc2)c1 | 15.29% |
| Cc1ccccc1CN1CCC(NCC2CNc3ccnn3C2)CC1 (stereo not drawn) | 8.316% |
| Cc1cccc(CNC2CC(=O)N(Cc3cccc(F)c3)C2)c1 (stereo not drawn) | 24.38% |
| CC(C(=O)O)N1CC2(CCC1=O)CCN(C/C=C/c1ccccc1)CC2 (stereo not drawn) | -24.48% |
| Cn1ccnc1C(=O)NCCS(=O)(=O)c1ccc(C(C)(C)C)cc1 | 15.11% |
| COc1ccc(C(=O)N2CCN(C(=O)CCCc3cn[nH]c3)CC2)cc1 | -2.583% |
| Cn1cncc1C(=O)N1CCOC2(COCCN(CC3CC3)C2)C1.O=C(O)C(F)(F)F (stereo not drawn) | 104.1% |
| CCNC(=O)Cc1c(C)nc2c(c1C)c(=O)[nH]n2C | -13.5% |
| CCC(C)(C)NC(=O)c1ccc(NC(=O)NCc2cc(C)no2)cc1 | -4.635% |
| CC(C)CCN1C2(CCN(C(=O)C3(C)CC3)C2)c2ccccc2S1(=O)=O (stereo not drawn) | 92.1% |
| CCC(CC)c1nnc(NC(=O)N2CCCC(NC(C)=O)C2)s1 (stereo not drawn) | -9.059% |
| COCc1noc(Cn2c(C3CC3)nc3ccccc32)n1 | 95.56% |
| O=C(O)C(F)(F)F.O=C1CC[C@@H]2[C@@H](CCN2C(=O)c2ccsc2)N1Cc1ccncc1 | -34.69% |
| COCCN1CCC2(COCc3c(C)nc(N4CCOCC4)nc32)C1.O=C(O)C(F)(F)F (stereo not drawn) | 8.185% |
| O=C(Nc1ccc(-c2nc3c([nH]2)CCNC3)cc1)N1CCCC1 | -0.2771% |
| CN(C)c1ccc(NC(=O)c2cccc(N(C)C)c2)nc1 | -10.74% |
| CCc1nc(N)sc1C(=O)N1CCCC(CCc2ccccc2C)C1 (stereo not drawn) | 1.755% |
| O=C(c1cnco1)N1CCCC(Cc2nccs2)C1 (stereo not drawn) | -3.557% |
| CC(C)n1cnnc1CN(C)Cc1ccc(CN(C)S(C)(=O)=O)o1 | -6.062% |
| CC(=O)NCc1nc(Cc2cccc(Cl)c2)nn1C1CCN(C)CC1 | 14.05% |
| COc1ccc(C2(C(=O)N3CC[C@@]4(O)CCNC[C@H]4C3)CCCC2)cc1 | -11.98% |
